CtBP-E1A inh – qHTS Assay for Inhibitors of the CtBP/E1A Interaction; activity change, % (no concentration beside the values); AlphaScreen GST-E1A/His-CtBP binding, 1536-well; active compounds read low; AID 651724, 2012; CtBP / adenovirus E1A interaction (AlphaScreen); hit rate 0.49% among 340,000; in the data active = activity change below about -65%; inconclusive = mostly about -30% to -63%; also: % is scaled to controls: 0 for no effect and ±100 for the full control effect
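In 5 uL wells, 23 nL compound meets equimolar GST-E1A and His-CtBP (5X stock 125 nM each) for 2 h, 37 °C. Beads (5X, 50 ug/mL) then 1 h, 37 °C, dark.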
Six1-Eya2 inh – qHTS Assay for Inhibitors of the Six1/Eya2 Interaction; AID 651725, 2012; activity change, % (no concentration beside the values); Homeobox protein SIX1 (Homo sapiens) + Protein phosphatase EYA2 (Homo sapiens), …; AlphaScreen GST-Six1/His-Eya2 binding, biochemical; active compounds read low; hit rate 0.56% among 360,000; in the data active = activity change below about -65%; inconclusive = mostly about -30% to -63%; also: % is scaled to controls: 0 for no effect and ±100 for the full control effect
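Six1/Eya2 binding was read as AlphaScreen signal after compounds were pinned into GST-Six1 plus His-tagged Eya2 (5X stock 250/500 nM) in pH 8.0 Tris/NaCl/TCEP buffer, beads added, then incubated 1 h, 37 C, dark.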
RORg inh – qHTS for inhibitors of ROR gamma transcriptional activity. Nuclear receptor ROR-gamma (Mus musculus), P51450. hit rate 5.4% among 310,000. Potency, µM (titrated, usually from 53.6 µM), for inactives: at the top dose activity change, negative = inhibition, usual class: inhibitors. Drosophila S2 Gal4-RORgamma UAS-luciferase reporter, 20 h; also: potency is read from the fitted curve at half-maximal effect; % is scaled to controls: 0 for no effect and ±100 for the full control effect; nearly all actives have a fitted effect of over 60% in size
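Compounds are pin-transferred onto Drosophila Schneider cells expressing a copper-inducible Gal4–ROR gamma transactivation domain fusion. After 1 hr, copper sulfate is added to 700 uM final; luciferase is read 20 hr later.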
MBNL1 CUG block – qHTS Assay for Inhibitors of MBNL1-poly(CUG) RNA binding; hit rate 0.036% among 280,000; Potency, µM (highest dose often 57.5 µM), without a hit: top-dose activity change, negative = inhibition, most hits filed as inhibitors; Muscleblind-like protein 1 (Homo sapiens), Q9NR56; TR-FRET MBNL1-His/biotin-(CUG)12 binding, 665/545 ratio; active = well fitted inhibition curve with a large enough effect in the signal ratio, with a control signal flat, not every such curve was filed as active; inconclusive = small, poorly fitted or top-dose-only effect, or effect the other way, or a change in a side signal; inactive = no such curve, though single readings can be large or run the other way; the % refers to the signal ratio; also: potency is read from the fitted curve at half-maximal effect; % is scaled to controls: 0 for no effect and ±100 for the full control effect
Target sequence (Q9NR56 whole entry, looked up): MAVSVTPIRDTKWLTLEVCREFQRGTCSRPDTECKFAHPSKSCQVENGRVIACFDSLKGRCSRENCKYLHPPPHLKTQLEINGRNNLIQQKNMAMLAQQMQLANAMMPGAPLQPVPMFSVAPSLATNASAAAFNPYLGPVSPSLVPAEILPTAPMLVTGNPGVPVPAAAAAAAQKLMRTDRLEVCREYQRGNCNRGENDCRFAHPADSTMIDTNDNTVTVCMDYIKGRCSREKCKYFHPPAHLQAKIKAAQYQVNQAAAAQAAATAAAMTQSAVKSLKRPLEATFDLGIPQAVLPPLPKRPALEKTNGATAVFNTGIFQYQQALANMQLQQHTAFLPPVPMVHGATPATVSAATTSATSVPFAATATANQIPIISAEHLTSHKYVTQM
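TR-FRET readout: Ex 340 nm, 665/545 nm emission ratio, normalized to buffer-only (basal) and MBNL1-(CUG)12 controls. Complex of MBNL1-His with Biotin-(CUG)12, compounds 92 nM–58 uM, incubated 60 min at room temperature.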
VP16 counter – VP16 counterscreen qHTS for inhibitors of ROR gamma transcriptional activity; Drosophila S2 Gal4-VP16 UAS-luciferase, luminescence, 20 h; AID 2546, 2010; Potency, µM (highest dose often 53.6 µM), without a hit: top-dose activity, negative = inhibition, usual class: inhibitors; hit rate 3.5% among 310,000;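 also: Gal4-VP16 expression switched on by copper sulfate through the metallothionein promoter; potency is read from the fitted curve at half-maximal effect; % is scaled to controls: 0 for no effect and ±100 for the full control effect; nearly all actives have a fitted effect of over 50% in size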
CBFb RUNX1 block – qHTS Assay for Compounds Blocking the Interaction Between CBF-beta and RUNX1 for the Treatment of Acute Myeloid Leukemia; Runt-related transcription factor 1 (Homo sapiens) + Core-binding factor subunit beta …; 230,000 tested, under 10 active; Potency, µM (series often up to 59.8 µM), without a hit: at the highest dose activity, negative = inhibition, actives largely listed as inhibitors; AlphaScreen CBFb-His/RUNX1-biotin binding, biochemical; also: % of control where 0% means no effect
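AlphaScreen binding: CBFb-His and RUNX1-biotin (30 nM each) preincubated 20 min, compound added for 15 min, then nickel and streptavidin beads for 90 min, all at room temperature. Disruption of the interaction by any mechanism counts as activity.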
* hit, by the source's call; ? = inconclusive; . = no result given; [ ] = dose if it differs, or a comment. Most compounds without a hit are left out; they make up all but 5.5% or so of the library. Unless noted, calls follow the shape of the dose curve; as a rule, active = well fitted curve in the direction sought with a large enough effect; inconclusive = small, poorly fitted or top-dose-only effect, or another doubt; inactive = no such curve, though single readings can be large; an effect the other way counts as inactive or inconclusive.

SMILES	CtBP-E1A inh	Six1-Eya2 inh	RORg inh	MBNL1 CUG block	VP16 counter	CBFb RUNX1 block
CCOC(=O)c1cnc(-n2nc(C)cc2C)nc1NNc1nc(-c2ccccc2)cc(-c2ccccc2)n1	0	7	0.79µM*	-2%	0.71µM*	-15%
S=C(Nc1ccccc1)N1CCN(c2ccccc2)CC1	-6	-9	.	.	.	.
CC(=O)Nc1ccc(S(=O)(=O)NC2CC3CCC2C3)cc1 (configuration not stated)	0	-2	40%	1%	1%	.
COc1ccc(/C=C/CN2CCC(n3nccc3NC(=O)C3CCCC3)CC2)cc1	-2	2	-5%	3%	-15%	.
COc1cccc(NC(=S)NC(C)c2ccc(OC)c(OC)c2)c1 (configuration not stated)	0	3	7.9µM*	1%	?	-3%
N#CC1=C(SCC(=O)NC23CC4CC(CC(C4)C2)C3)NC(=O)C(C#N)C12CCCCC2 (configuration not stated)	-10	1	?	4%	16µM*	-10%
COc1ccc(NC(=O)CN(C)C(=O)c2ccc(=O)[nH]c2)cc1	11	2	?	-10%	?	.
O=C(Cc1ccc(Br)cc1)NCc1ccccc1	-1	-11	8%	-9%	-7%	.
CCOc1ccc(Br)cc1C(=O)N/N=C/c1ccccn1	-15	-12	11µM*	21%	2%	.
O=C(N/N=C/c1ccc2c(c1)OCO2)c1ccc(NC(=O)c2ccc(F)cc2)cc1	-1	-5	10µM*	-1%	0%	.
Cc1ccccc1N1C(=O)c2cccc3c(N(C)CCO)ccc(c23)C1=O	-8	2	11µM*	?	-2%	6%
O=C/C(=C\Nc1ccccn1)c1nc2ccccc2o1	-14	-8	?	27%	?	1%
C=CCNC(=S)Nc1ccc(C)c(S(=O)(=O)N2CCCCC2)c1	-4	3	11µM*	2%	-1%	10%
Cc1csc(SCC(=O)Nc2cc(F)ccc2C)n1	8	1	.	.	.	.
CC1CCCCN1CCNC(=O)c1ccc2c(=O)n(Cc3ccc(Cl)cc3)c(=S)[nH]c2c1 (configuration not stated)	-8	-11	11µM*	6%	?	.
CN(C)c1ccc(C=NNC(=S)Nc2ccc(F)cc2)cc1	-24	-20	.	.	.	.
Cc1ccc(N2CCN(C(=O)c3nn(C)c4c3CS(=O)(=O)c3ccccc3-4)CC2C)cc1 (configuration not stated)	-9	-16	-1%	6%	0%	.
O=C(CCC(=O)Nc1ccc(Br)cc1)N/N=C/c1cc([N+](=O)[O-])ccc1O	-15	-3	-34%	-14%	-23%	-15%
CC(C)(C)NC(=O)C(c1ccncc1)N(C(=O)Cn1nnc(-c2ccc(F)cc2)n1)c1ccccc1F (configuration not stated)	-3	10	13µM*	-12%	-27%	-3%
Cc1ccc(-n2[nH]c(=O)c3cccnc32)cc1	0	4	21%	17%	5%	2%
Cc1cc(C(=O)Nc2ccc(N3CCOCC3)c(Cl)c2)c(C)o1	.	5	3.2µM*	-13%	-24%	4%
CCOc1cc(C(=O)OCc2cc(=O)n3c(C)csc3n2)ccc1OC	1	1	.	.	.	.
CCOc1cc(C)c(S(=O)(=O)NC2CCCCC2)cc1C	-1	-2	4%	0%	11µM*	8%
COc1ccc(N2C(C)=CS/C2=C(/C#N)c2nnc(N3CCOCC3)n2-c2ccccc2)cc1	7	-1	13µM*	8%	0%	3%
CC1C=CCC2C(=O)N(c3cccc(C(=O)NCc4ccccc4)c3)C(=O)C12 (configuration not stated)	0	-6	45%	8%	-15%	.
SMILES	CtBP-E1A inh	Six1-Eya2 inh	RORg inh	MBNL1 CUG block	VP16 counter	CBFb RUNX1 block
O=C(c1ccc(Br)c(S(=O)(=O)N2CCOCC2)c1)N1CCN(C/C=C/c2ccccc2)CC1	.	-3	.	.	.	.
O=C(N/N=C/c1cc([N+](=O)[O-])ccc1O)C1CCCCC1	-73*	-74*	0.5µM*	23%	2.5µM*	.
O=C(C1CCC(Cn2c(=O)[nH]c3ccccc3c2=O)CC1)N1CCN(c2ccccc2)CC1 (configuration not stated)	-3	-10	18%	15%	-8%	3%[2.36 µM]
CC1CCC(n2c(=S)[nH]c3ccccc3c2=O)CC1 (configuration not stated)	2	3	0.2µM*	8%	1µM*	-6%
Cc1cc2c(cc1C)-n1nnnc1C(N1CCCNCC1)C(=O)N2 (configuration not stated)	0	-4	.	.	.	.
CC(=O)N/C(N)=N/c1nc2cc([N+](=O)[O-])ccc2o1	-3	-4	-31%	.	15%	3%
COC(=O)C1=C(C(=O)OC)[C@@H]2N(Cc3ccccc3)c3ccccc3[C@@]23C[C@@H](C(=O)OC)N(C(=O)c2cccs2)C3=N1	.	1	?	-4%	18µM*	-3%[13.1 µM]
COc1ccc(N=c2oc3ccc(OC)cc3cc2-c2nc3ccccc3[nH]2)cc1	-2	3	10µM*	8%	-7%	4%
CC1CC1C(=O)N(C)CC(=O)Nc1ccccc1Br (configuration not stated)	0	3	.	.	.	.
COc1ccc(NC(=O)CC2SC(N3CCOCC3)=NC2=O)cc1OC (configuration not stated)	4	0	.	.	.	.
O=C(CN1C(=O)c2ccccc2S1(=O)=O)c1ccccc1	5	6	8.9µM*	2%	14µM*	3%
CCc1nc2ccccc2n1Cc1ccccc1OC	-1	1	7.1µM*	-14%	?	5%
C=CCn1c(-c2ccccn2)n[nH]c1=S	?	-23	.	.	.	.
COCCNC(=S)N1CCN(c2nc3ccccc3s2)CC1	-4	-5	0%	-21%	13µM*	6%

Source: PubChem (National Center for Advancing Translational Sciences (NCATS))
